This is part of a sample that, as a whole, favours compounds with a hit. Of some 79,000 tested, about 15% had one in any assay. Calls of active or inactive are those of the source. Rule as the data show it: active = growth inhibition above about 70%; inactive = the rest.

The nature of the first assay: NCI Yeast Anticancer Drug Screen. Data for the bub3 strain (AID 167). To be noted: S. cerevisiae bub3 mutant strain, at 50.0 µM (retest, dose inferred, filed as 5.0), stronger effect = higher value. The essentials:
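Part of a panel of yeast mutants defective in DNA damage repair or cell cycle regulation. Each strain is grown with compound, and inhibition is calculated relative to solvent-treated cultures.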
Turning to `CN(C)CC(CN(C)C)C(=O)/C=C/c1ccc(Cl)cc1Cl`, the growth inhibition is 98% (active).

Turning to `c1ccc2c(c1)ccn2CCc1c[nH]c2ccccc12`, the growth inhibition is 70% (active).

Consider `Cc1ccccc1NC(=O)c1c(C)oc2c1C(=O)c1ccccc1C2=O`, for which the growth inhibition was 94% (active).

In the case of `CC(C)OC(=O)NNc1c(Cl)cc(Cl)cc1Cl`, the growth inhibition was 82% (active).

For `COc1ccc2nc3cccc([N+](=O)[O-])c3c(NCCNCCO)c2c1`, the growth inhibition is 90% (active).

Take `COc1ccc2c(c1)CCCC(Br)C2=O` (stereo not given): the growth inhibition was 97% (active).

Regarding `CCC(OC(C)=O)C1CC(C(C)C)CCC1C` (stereo not given), the growth inhibition is 29% (inactive).

Turning to `O=S(=O)(c1cccc(C(F)(F)F)c1)N1c2ccccc2-n2cccc2C1c1cccnc1` (stereo not given), the growth inhibition is 96% (active).

For the compound `c1ccc(-c2cc(C3CO3)c3ccccc3n2)cc1` (stereo not given), the growth inhibition is 31% (inactive).

For the compound `COc1ccc(/C=C2\SC(=S)N(/C=C3\C(=O)N(c4ccccc4)N=C3C)C2=O)cc1OC`, the growth inhibition is 17% (inactive).

As to `CC1=CC(=C(c2ccc(N)c(C)c2)c2ccc(N)c(C)c2)C=CC1=N`, the growth inhibition is 97% (active).

With `CC(/C=C/c1ccc([N+](=O)[O-])o1)=N/N1CC(CN2CCOCC2)OC1=O` (stereo not given), the growth inhibition was 87% (active).

Consider `C=CC(C)(C)N1C(=O)C(C(C)=O)=C(O)C1Cc1c[nH]c2ccccc12` (stereo not given), for which the growth inhibition was 55% (inactive).

On to `O=C1c2cccc3cccc(c23)C(=O)N1CCNCCN1C(=O)c2cccc3cccc(c23)C1=O`, for which the growth inhibition was 1% (inactive).

Turning to `Cc1ccc([N+](=O)[O-])c2c(NCCC[N+](C)(C)[O-])c3ccccc3nc12`, the growth inhibition is 3% (inactive).

With `COC(=O)C(Cc1c[nH]c2ccccc12)N1CN(C)c2ccccc2C1=O` (stereo not given), the growth inhibition is 44% (inactive).

In the case of `O=C(/N=N/C(=O)Oc1ccccc1)Oc1ccccc1`, the growth inhibition is 69% (inactive).

As to `COc1cc([C@@H]2c3cc4c(cc3[C@@H](NC(=O)NO)[C@H]3COC(=O)[C@H]23)OCO4)cc(OC)c1O`, the growth inhibition was -13% (inactive).

As for `CC1(C)CC(=O)C(/C=N/c2nc(-c3ccc(Br)cc3)cs2)=C(O)C1`, the growth inhibition was 98% (active).

As for `CCOC(=O)/C(=C/c1cccc(Cl)c1)N(CC)CC`, the growth inhibition is 90% (active).

Turning to `CC(C)OC(=O)NNc1cccc(Cl)c1`, the growth inhibition is 98% (active).

Turning to `CCC(=O)C1=C(O)c2cc(OC)ccc2CC1C(=O)OC` (stereo not given), the growth inhibition is 78% (active).

Consider `O=S(=O)(NC1CCCC(c2ccccc2)C1)c1ccccc1` (stereo not given), for which the growth inhibition is 76% (active).

Consider `COc1ccc2nc3cccc([N+](=O)[O-])c3c(NCCCCCC(=O)O)c2c1`, for which the growth inhibition is 99% (active).

As for `CCO/C=C1\SC(=S)N(c2ccc(OCC)cc2)C1=O`, the growth inhibition is 73% (active).

As for `COc1cc(OC)c(CSCC(NC(=O)OCC2c3ccccc3-c3ccccc32)C(=O)O)c(OC)c1` (stereo not given), the growth inhibition is 99% (active).

Regarding `COC(=O)c1ccccc1N=NNc1cccc(SC)c1`, the growth inhibition is 87% (active).

On to `CC1=NN(C(=O)c2ccccc2O)C(=O)/C1=C/c1ccco1`, for which the growth inhibition was 94% (active).

Turning to `COc1ccccc1NC(=O)c1ccc(Cl)cc1`, the growth inhibition was -10% (inactive).

For the compound `CC(C)=CCC/C(C)=C/CN1C(=O)C=CC1=O`, the growth inhibition was 99% (active).

Turning to `O=C1CSC(c2ccccc2)N1c1ccc(-c2ccc(-n3c(-c4ccccc4)nc4ccccc4c3=O)cc2)cc1` (stereo not given), the growth inhibition is 77% (active).

`N#CC1OB(O)c2ccccc21` (stereo not given): the growth inhibition was -36% (inactive).

Regarding `O=C(NCCNCCNC(=O)c1cc(-c2ccccc2)nc2ccccc12)c1cc(-c2ccccc2)nc2ccccc12`, the growth inhibition is 58% (inactive).

Consider `Brc1ccc(B2Nc3ccccc3N2)cc1`, for which the growth inhibition was 73% (active).

As to `CCOP(=O)(OCC)/C(C#N)=C/c1cccc(Oc2ccccc2)c1`, the growth inhibition was 95% (active).

The assay is the same for the next values; noted with them: S. cerevisiae bub3 mutant strain, at 50.0 µM, stronger effect = higher value.
In the case of `CN(C)CC(CN(C)C)C(=O)/C=C/c1ccc(Cl)cc1Cl`, the growth inhibition is 99% (active).

Turning to `c1ccc2c(c1)ccn2CCc1c[nH]c2ccccc12`, the growth inhibition is 89.7% (active).

`Cc1ccccc1NC(=O)c1c(C)oc2c1C(=O)c1ccccc1C2=O`: the growth inhibition is 69.2% (inactive).

`CC(C)OC(=O)NNc1c(Cl)cc(Cl)cc1Cl`: the growth inhibition was 93.2% (active).

On to `COc1ccc2nc3cccc([N+](=O)[O-])c3c(NCCNCCO)c2c1`, for which the growth inhibition was 67.7% (inactive).

Take `COc1ccc2c(c1)CCCC(Br)C2=O` (stereo not given): the growth inhibition was 90.1% (active).

Take `CCC(OC(C)=O)C1CC(C(C)C)CCC1C` (stereo not given): the growth inhibition was 21.4% (inactive).

With `O=S(=O)(c1cccc(C(F)(F)F)c1)N1c2ccccc2-n2cccc2C1c1cccnc1` (stereo not given), the growth inhibition was 94.7% (active).

Regarding `c1ccc(-c2cc(C3CO3)c3ccccc3n2)cc1` (stereo not given), the growth inhibition was 93.2% (active).

Take `COc1ccc(/C=C2\SC(=S)N(/C=C3\C(=O)N(c4ccccc4)N=C3C)C2=O)cc1OC`: the growth inhibition was 67.6% (inactive).

With `CC1=CC(=C(c2ccc(N)c(C)c2)c2ccc(N)c(C)c2)C=CC1=N`, the growth inhibition is 89.8% (active).

On to `CC(/C=C/c1ccc([N+](=O)[O-])o1)=N/N1CC(CN2CCOCC2)OC1=O` (stereo not given), for which the growth inhibition was 41.8% (inactive).

`C=CC(C)(C)N1C(=O)C(C(C)=O)=C(O)C1Cc1c[nH]c2ccccc12` (stereo not given): the growth inhibition is 46.8% (inactive).

Turning to `O=C1c2cccc3cccc(c23)C(=O)N1CCNCCN1C(=O)c2cccc3cccc(c23)C1=O`, the growth inhibition is 0.65% (inactive).

Consider `Cc1ccc([N+](=O)[O-])c2c(NCCC[N+](C)(C)[O-])c3ccccc3nc12`, for which the growth inhibition is -36% (inactive).

As to `COC(=O)C(Cc1c[nH]c2ccccc12)N1CN(C)c2ccccc2C1=O` (stereo not given), the growth inhibition was 40.4% (inactive).

In the case of `O=C(/N=N/C(=O)Oc1ccccc1)Oc1ccccc1`, the growth inhibition is 55% (inactive).

Regarding `COc1cc([C@@H]2c3cc4c(cc3[C@@H](NC(=O)NO)[C@H]3COC(=O)[C@H]23)OCO4)cc(OC)c1O`, the growth inhibition was -5.95% (inactive).

Turning to `CC1(C)CC(=O)C(/C=N/c2nc(-c3ccc(Br)cc3)cs2)=C(O)C1`, the growth inhibition is 98.8% (active).

Take `CCOC(=O)/C(=C/c1cccc(Cl)c1)N(CC)CC`: the growth inhibition is 83.5% (active).

`CC(C)OC(=O)NNc1cccc(Cl)c1`: the growth inhibition was 99% (active).

`CCC(=O)C1=C(O)c2cc(OC)ccc2CC1C(=O)OC` (stereo not given): the growth inhibition is 38.9% (inactive).

As for `O=S(=O)(NC1CCCC(c2ccccc2)C1)c1ccccc1` (stereo not given), the growth inhibition was 60.8% (inactive).

For `COc1ccc2nc3cccc([N+](=O)[O-])c3c(NCCCCCC(=O)O)c2c1`, the growth inhibition is 87.2% (active).

In the case of `CCO/C=C1\SC(=S)N(c2ccc(OCC)cc2)C1=O`, the growth inhibition is 72.2% (active).

Consider `COc1cc(OC)c(CSCC(NC(=O)OCC2c3ccccc3-c3ccccc32)C(=O)O)c(OC)c1` (stereo not given), for which the growth inhibition was 99.2% (active).

Turning to `COC(=O)c1ccccc1N=NNc1cccc(SC)c1`, the growth inhibition is 85.9% (active).

As to `CC1=NN(C(=O)c2ccccc2O)C(=O)/C1=C/c1ccco1`, the growth inhibition was 87% (active).

In the case of `COc1ccccc1NC(=O)c1ccc(Cl)cc1`, the growth inhibition was 23.9% (inactive).

For `CC(C)=CCC/C(C)=C/CN1C(=O)C=CC1=O`, the growth inhibition was 99.4% (active).

For `O=C1CSC(c2ccccc2)N1c1ccc(-c2ccc(-n3c(-c4ccccc4)nc4ccccc4c3=O)cc2)cc1` (stereo not given), the growth inhibition is 82.3% (active).

Take `N#CC1OB(O)c2ccccc21` (stereo not given): the growth inhibition is 69.7% (inactive).

Regarding `O=C(NCCNCCNC(=O)c1cc(-c2ccccc2)nc2ccccc12)c1cc(-c2ccccc2)nc2ccccc12`, the growth inhibition is 97.8% (active).

On to `Brc1ccc(B2Nc3ccccc3N2)cc1`, for which the growth inhibition was 84.8% (active).

As to `CCOP(=O)(OCC)/C(C#N)=C/c1cccc(Oc2ccccc2)c1`, the growth inhibition was 90.3% (active).
